Laboratory results reported in PubChem BioAssay (NCATS).
Records with an inconclusive call do not appear. The source made the active and inactive calls. Calls come from the whole dose curve; as a rule, active = well fitted curve in the direction sought with a large enough effect; inconclusive = small, poorly fitted or top-dose-only effect, or another doubt; inactive = no such curve, though single readings can be large; an effect the other way counts as inactive or inconclusive.

Key:
TAB109 = assay: qHTS profiling for inhibitors of Plasmodium falciparum proliferation (AID 504749);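 note: 0% = DMSO vehicle and full inhibition = artemisinin control; nearly all actives have a fitted effect of over 60% in size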; conditions: P. falciparum in erythrocytes, SYBR Green DNA, 72 h; series mostly up to 28.7 µM
How it was run: (§1)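 SYBR Green fluorescence of parasite DNA, read after lysis and overnight dark incubation, measured growth over 72 h in erythrocyte culture at 0.3% parasitemia and 2.5% hematocrit. Data normalised to DMSO and 0.29 uM artemisinin, with plate-drift correction.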

TAB113 = assay: as above; conditions: P. falciparum in erythrocytes, SYBR Green DNA, 72 h; series mostly up to 28.7 µM
How it was run: as §1

TAB165 = assay: as above; conditions: P. falciparum in erythrocytes, SYBR Green DNA, 72 h; series mostly up to 28.7 µM
How it was run: as §1

W2 = assay: as above; conditions: P. falciparum in erythrocytes, SYBR Green DNA, 72 h; series mostly up to 28.7 µM
How it was run: as §1

CRL-7250 = normal cell line; assay: Cytotoxic Profiling of Annotated Libraries Using Quantitative High-Throughput Screening (AID 1296008); conditions: Five cell lines viability, CellTiter-Glo ATP luminescence, 48-72 h; max response: hits give low values; note: nearly all actives have a fitted effect of over 60% in size; for max response: % is set by controls: 0 for no effect and ±100 for the full control effect
How it was run: (§2)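 Cytotoxicity was measured as CellTiter-Glo ATP luminescence, read after 10 min at room temperature. Compound treatment of the cells lasted 48 or 72 hr at 37 degrees Celsius in a qHTS format.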

HEK293 = assay: as above; conditions: Five cell lines viability, CellTiter-Glo ATP luminescence, 48-72 h; max response: hits give low values
How it was run: as §2

HaCat [1] = assay: as above; conditions: Five cell lines viability, CellTiter-Glo ATP luminescence, 48-72 h; max response: hits give low values
How it was run: as §2

KB-3-1 = assay: as above; conditions: Five cell lines viability, CellTiter-Glo ATP luminescence, 48-72 h; max response: hits give low values
How it was run: as §2

NIH3T3 [2] = assay: as above; conditions: Five cell lines viability, CellTiter-Glo ATP luminescence, 48-72 h; max response: hits give low values
How it was run: as §2

HACAT [3] = assay: qHTS assay to identify novel small-molecules to repurpose for Merkel cell carcinoma treatment (AID 1296009); conditions: MCC and control cell lines, CellTiter-Glo viability, 72 h; at 44.8 µM (top of the series) unless noted; note: nearly all actives have a fitted effect of over 60% in size
How it was run: (§3)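 Cell viability, measured as CellTiter-Glo luminescence, was normalized between DMSO and no-cell wells. The cells had been exposed to 8- or 11-point compound dilutions for 72 hr at 37 degree celsius.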

HEK293T = assay: as above; conditions: MCC and control cell lines, CellTiter-Glo viability, 72 h; at 44.8 µM (top of the series) unless noted
How it was run: as §3

MCC-13 = assay: as above; conditions: MCC and control cell lines, CellTiter-Glo viability, 72 h; series mostly up to 46 µM
How it was run: as §3

MCC-26 = assay: as above; conditions: MCC and control cell lines, CellTiter-Glo viability, 72 h; series mostly up to 46 µM
How it was run: as §3

MKL-1 = assay: as above; conditions: MCC and control cell lines, CellTiter-Glo viability, 72 h; series mostly up to 46 µM
How it was run: as §3

MKL-2 = assay: as above; conditions: MCC and control cell lines, CellTiter-Glo viability, 72 h; series mostly up to 46 µM
How it was run: as §3

UISO = assay: as above; conditions: MCC and control cell lines, CellTiter-Glo viability, 72 h; series mostly up to 46 µM
How it was run: as §3

WaGa = assay: as above; conditions: MCC and control cell lines, CellTiter-Glo viability, 72 h; series mostly up to 46 µM
How it was run: as §3

C33A = assay: Primary qHTS to identify gynecologic anti-cancer compounds using libraries of approved drugs and bioactive compounds (AID 1345084); conditions: Gynecologic cancer cell panel viability, ATPlite luminescence, 48 h; series mostly up to 57.5 µM; note: % is set by controls: 0 for no effect and ±100 for the full control effect; nearly all actives have a fitted effect of over 55% in size
How it was run: (§4)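 Cell viability after 48 h drug treatment, ATPlite luminescence readout; five doses.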

CAOV3 = assay: as above; conditions: Gynecologic cancer cell panel viability, ATPlite luminescence, 48 h; series mostly up to 57.5 µM
How it was run: as §4

NIH3T3 [4] = assay: qHTS assay to identify novel small-molecules to repurpose for Merkel cell carcinoma treatment (AID 1296009); conditions: MCC and control cell lines, CellTiter-Glo viability, 72 h; at 44.8 µM (top of the series) unless noted; note: nearly all actives have a fitted effect of over 60% in size
How it was run: as §3

O=C1OC(OC(=O)c2cccnc2Nc2cccc(C(F)(F)F)c2)c2ccccc21 (stereo not given)
inactive: Potency (TAB109) | Potency (TAB113) | Potency (TAB165) | Potency (W2) | max response (CRL-7250) 1.85% | outcome (HEK293) | outcome (HaCat [1]) | max response (KB-3-1) 7.28% | max response (NIH3T3 [2]) -3.9% | outcome (HACAT [3]) | outcome (HEK293T) | Potency (MCC-13) | Potency (MCC-26) | Potency (MKL-1) | Potency (MKL-2) | Potency (UISO) | Potency (WaGa) | Potency (C33A)

C#CCN(C)Cc1ccccc1
inactive: Potency (TAB109) | Potency (TAB113) | Potency (TAB165) | Potency (W2) | max response (CRL-7250) 4.31% | max response (HEK293) -27.7% | outcome (HaCat [1]) | max response (KB-3-1) -4.93% | max response (NIH3T3 [2]) 3.32% | outcome (HACAT [3]) | Potency (MCC-13) | Potency (MCC-26) | Potency (MKL-1) | Potency (MKL-2) | Potency (UISO) | Potency (WaGa) | Potency (C33A) | Potency (CAOV3)

N[C@@H](CSCCCO)C(=O)O
inactive: Potency (TAB109) | Potency (TAB113) | Potency (TAB165) | Potency (W2) | max response (CRL-7250) -1.84% | outcome (HEK293) | max response (HaCat [1]) 2.87% | max response (KB-3-1) -1.02% | outcome (NIH3T3 [2]) | outcome (HEK293T) inactive [at 17.4 µM] | Potency (MCC-13) | Potency (MCC-26) | Potency (MKL-1) | Potency (MKL-2) | outcome (NIH3T3 [4]) inactive [at 17.4 µM] | Potency (UISO) | Potency (WaGa) | Potency (C33A) | Potency (CAOV3)

O=c1cc[nH]c(=O)[nH]1
inactive: Potency (TAB109) | Potency (TAB113) | Potency (TAB165) | Potency (W2) | outcome (CRL-7250) | outcome (HEK293) | max response (HaCat [1]) -1.66% | max response (KB-3-1) 20.9% | outcome (NIH3T3 [2]) | outcome (HEK293T) | Potency (MCC-13) | Potency (MCC-26) | Potency (MKL-1) | Potency (MKL-2) | outcome (NIH3T3 [4]) | Potency (UISO) | Potency (WaGa) | Potency (C33A) | Potency (CAOV3)

NCC(=O)CCC(=O)O
inactive: Potency (TAB109) | Potency (TAB113) | Potency (TAB165) | max response (CRL-7250) -2.12% | outcome (HEK293) | max response (HaCat [1]) -9.5% | max response (KB-3-1) 1.71% | outcome (NIH3T3 [2]) | outcome (HEK293T) | Potency (MCC-13) | Potency (MCC-26) | Potency (MKL-1) | Potency (MKL-2) | outcome (NIH3T3 [4]) | Potency (UISO) | Potency (WaGa) | Potency (C33A) | Potency (CAOV3)

CC(COc1ccccc1)NC(C)C(O)c1ccc(O)cc1 (stereo not given)
inactive: max response (CRL-7250) -14.7% | outcome (HEK293) | max response (HaCat [1]) -5.97% | max response (KB-3-1) 15.9% | outcome (NIH3T3 [2]) | outcome (HEK293T) | Potency (MCC-13) | Potency (MCC-26) | Potency (MKL-1) | Potency (MKL-2) | outcome (NIH3T3 [4]) | Potency (UISO) | Potency (WaGa) | Potency (C33A) | Potency (CAOV3)

CC12CCC(CC1)C(C)(C)O2
inactive: Potency (TAB109) | Potency (TAB113) | Potency (TAB165) | Potency (W2) | max response (CRL-7250) 3.08% | outcome (HEK293) | max response (HaCat [1]) -2.38% | max response (KB-3-1) -7.48% | outcome (NIH3T3 [2]) | outcome (HEK293T) | Potency (MCC-13) | Potency (MCC-26) | Potency (MKL-1) | Potency (MKL-2) | outcome (NIH3T3 [4]) | Potency (UISO) | Potency (WaGa) | Potency (C33A) | Potency (CAOV3)

Nc1cc(=O)[nH]c(N)n1
inactive: outcome (CRL-7250) | max response (HEK293) 4.25% | outcome (HaCat [1]) | max response (KB-3-1) -2.08% | max response (NIH3T3 [2]) -15.9% | outcome (HACAT [3]) | Potency (MCC-13) | Potency (MCC-26) | Potency (MKL-1) | Potency (MKL-2) | Potency (UISO) | Potency (WaGa) | Potency (C33A) | Potency (CAOV3)

CCOC(=O)c1ccc(O)cc1
inactive: Potency (TAB109) | Potency (TAB113) | Potency (TAB165) | Potency (W2) | max response (CRL-7250) -1.17% | outcome (HEK293) | max response (HaCat [1]) -1.41% | outcome (NIH3T3 [2]) | outcome (HEK293T) | Potency (MCC-13) | Potency (MCC-26) | Potency (MKL-1) | Potency (MKL-2) | outcome (NIH3T3 [4]) | Potency (UISO) | Potency (WaGa) | Potency (C33A) | Potency (CAOV3)

COc1cc(C(=O)N2CCOCC2)cc(OC)c1OC
inactive: Potency (TAB109) | Potency (TAB113) | Potency (TAB165) | Potency (W2) | max response (CRL-7250) 0.938% | max response (HEK293) 1.96% | outcome (HaCat [1]) | outcome (NIH3T3 [2]) | outcome (HACAT [3]) | Potency (MCC-13) | Potency (MCC-26) | Potency (MKL-1) | Potency (MKL-2) | outcome (NIH3T3 [4]) | Potency (UISO) | Potency (WaGa) | Potency (C33A)
